Experimental data from the supplement of paper PMC11732987, “Enantioselective OTUD7B fragment discovery through chemoproteomics screening and high-throughput optimisation” (Communications Chemistry, 2025).

Columns and labels:
Assay in all cases: log2 ratio of Biotin-Ahx-Ub-VS probe labelling (fragment/DMSO); higher = less target engagement (more negative = stronger competition), active = hit call of the paper (q ≤ 0.05, log2 ratio ≤ -1)
Settings in all cases: compound concentration: 200 uM; treatment time: 3 h
OTUD6B = molecular target: T1, OTUD6B (UniProt Q8N6M0)
T1 sequence (whole entry): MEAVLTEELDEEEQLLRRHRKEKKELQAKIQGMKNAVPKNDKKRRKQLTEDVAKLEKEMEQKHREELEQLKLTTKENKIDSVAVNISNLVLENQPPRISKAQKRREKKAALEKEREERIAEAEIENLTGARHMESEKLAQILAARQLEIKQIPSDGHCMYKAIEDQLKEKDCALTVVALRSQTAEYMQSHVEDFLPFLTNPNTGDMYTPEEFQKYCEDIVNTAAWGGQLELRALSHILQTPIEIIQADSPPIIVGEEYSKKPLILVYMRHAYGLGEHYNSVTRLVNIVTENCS
In short: (§1)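 Fragment (200 µM) or vehicle was incubated for 3 h with triplicate HEK293T lysate samples of 495 µg, which were then treated with Biotin-Ahx-Ub-VS at 0.5 µM final for 1 h. Labelled DUBs were enriched on NeutrAvidin, digested with LysC and trypsin, and analysed by diaPASEF LC-MS/MS. Values are average log2 fragment/vehicle ratios from an unpaired t-test on global-median-normalised Spectronaut label-free quantities, using proteins with ≥2 unique peptides.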

OTUD7B = molecular target: T2, OTUD7B (UniProt Q6GQQ9)
T2 sequence (whole entry): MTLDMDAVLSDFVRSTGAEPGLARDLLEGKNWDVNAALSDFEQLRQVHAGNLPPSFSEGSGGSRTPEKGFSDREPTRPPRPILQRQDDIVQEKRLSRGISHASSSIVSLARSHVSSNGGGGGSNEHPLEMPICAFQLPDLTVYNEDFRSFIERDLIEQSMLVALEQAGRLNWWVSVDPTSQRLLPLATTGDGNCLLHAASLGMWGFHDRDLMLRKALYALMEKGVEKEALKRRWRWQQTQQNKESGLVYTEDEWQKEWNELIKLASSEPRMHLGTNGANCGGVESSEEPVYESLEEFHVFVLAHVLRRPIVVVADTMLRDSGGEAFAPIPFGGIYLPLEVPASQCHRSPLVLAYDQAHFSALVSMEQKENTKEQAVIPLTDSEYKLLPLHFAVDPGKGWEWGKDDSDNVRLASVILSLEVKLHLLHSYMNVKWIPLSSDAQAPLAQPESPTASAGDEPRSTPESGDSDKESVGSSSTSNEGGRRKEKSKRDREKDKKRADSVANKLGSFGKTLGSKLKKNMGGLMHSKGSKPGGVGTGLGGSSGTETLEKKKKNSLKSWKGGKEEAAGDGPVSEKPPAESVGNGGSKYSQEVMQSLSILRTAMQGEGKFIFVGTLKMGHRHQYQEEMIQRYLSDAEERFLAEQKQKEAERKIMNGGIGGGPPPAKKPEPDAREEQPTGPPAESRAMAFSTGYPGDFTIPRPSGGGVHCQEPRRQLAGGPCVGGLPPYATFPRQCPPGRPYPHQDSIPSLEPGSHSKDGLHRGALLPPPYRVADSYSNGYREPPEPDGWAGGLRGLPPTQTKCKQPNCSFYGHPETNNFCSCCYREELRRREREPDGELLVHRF
In short: as §1

PRPF8 = PRPF8 (UniProt Q6P2Q9)
In short: as §1

PSMD7 = molecular target: T3, PSMD7 (UniProt P51665)
T3 sequence (whole entry): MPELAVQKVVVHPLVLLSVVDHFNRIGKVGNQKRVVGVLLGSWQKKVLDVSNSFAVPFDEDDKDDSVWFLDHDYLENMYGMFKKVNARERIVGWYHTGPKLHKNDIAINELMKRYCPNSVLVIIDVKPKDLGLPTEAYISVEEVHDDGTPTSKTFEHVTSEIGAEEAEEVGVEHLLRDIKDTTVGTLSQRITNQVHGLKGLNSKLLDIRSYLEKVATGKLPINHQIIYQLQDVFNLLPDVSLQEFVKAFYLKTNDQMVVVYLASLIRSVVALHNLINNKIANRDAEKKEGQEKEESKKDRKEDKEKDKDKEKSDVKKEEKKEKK
In short: as §1

UCHL1 = UCHL1 (UniProt P09936)
UCHL1, sequence (P09936 whole entry, looked up): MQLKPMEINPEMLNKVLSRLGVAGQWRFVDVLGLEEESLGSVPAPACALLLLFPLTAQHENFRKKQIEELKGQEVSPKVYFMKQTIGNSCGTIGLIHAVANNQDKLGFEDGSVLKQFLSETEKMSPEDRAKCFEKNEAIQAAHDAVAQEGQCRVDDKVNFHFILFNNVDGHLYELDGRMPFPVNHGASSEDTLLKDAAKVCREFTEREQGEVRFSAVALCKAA
In short: as §1

UCHL3 = molecular target: T4, UCHL3 (UniProt P15374)
T4 sequence (whole entry): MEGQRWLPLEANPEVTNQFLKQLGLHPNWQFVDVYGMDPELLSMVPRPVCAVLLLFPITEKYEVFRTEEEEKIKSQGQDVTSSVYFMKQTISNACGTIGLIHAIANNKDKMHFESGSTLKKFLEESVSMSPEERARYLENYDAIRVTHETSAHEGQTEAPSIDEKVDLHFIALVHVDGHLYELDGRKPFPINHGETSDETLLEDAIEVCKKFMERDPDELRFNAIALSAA
In short: as §1

UCHL5 = molecular target: T5, UCHL5 (UniProt Q9Y5K5)
T5 sequence (whole entry): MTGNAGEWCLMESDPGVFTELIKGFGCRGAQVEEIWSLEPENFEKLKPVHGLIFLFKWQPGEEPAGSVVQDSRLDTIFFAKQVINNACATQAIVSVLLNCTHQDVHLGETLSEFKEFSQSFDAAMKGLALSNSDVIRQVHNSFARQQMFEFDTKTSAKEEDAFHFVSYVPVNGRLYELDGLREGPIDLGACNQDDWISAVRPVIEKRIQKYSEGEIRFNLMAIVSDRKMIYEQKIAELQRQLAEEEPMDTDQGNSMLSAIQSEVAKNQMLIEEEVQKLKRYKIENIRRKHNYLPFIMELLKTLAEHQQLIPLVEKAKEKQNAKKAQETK
In short: as §1

USP10 = USP10 (UniProt Q14694)
USP10, sequence (Q14694 whole entry): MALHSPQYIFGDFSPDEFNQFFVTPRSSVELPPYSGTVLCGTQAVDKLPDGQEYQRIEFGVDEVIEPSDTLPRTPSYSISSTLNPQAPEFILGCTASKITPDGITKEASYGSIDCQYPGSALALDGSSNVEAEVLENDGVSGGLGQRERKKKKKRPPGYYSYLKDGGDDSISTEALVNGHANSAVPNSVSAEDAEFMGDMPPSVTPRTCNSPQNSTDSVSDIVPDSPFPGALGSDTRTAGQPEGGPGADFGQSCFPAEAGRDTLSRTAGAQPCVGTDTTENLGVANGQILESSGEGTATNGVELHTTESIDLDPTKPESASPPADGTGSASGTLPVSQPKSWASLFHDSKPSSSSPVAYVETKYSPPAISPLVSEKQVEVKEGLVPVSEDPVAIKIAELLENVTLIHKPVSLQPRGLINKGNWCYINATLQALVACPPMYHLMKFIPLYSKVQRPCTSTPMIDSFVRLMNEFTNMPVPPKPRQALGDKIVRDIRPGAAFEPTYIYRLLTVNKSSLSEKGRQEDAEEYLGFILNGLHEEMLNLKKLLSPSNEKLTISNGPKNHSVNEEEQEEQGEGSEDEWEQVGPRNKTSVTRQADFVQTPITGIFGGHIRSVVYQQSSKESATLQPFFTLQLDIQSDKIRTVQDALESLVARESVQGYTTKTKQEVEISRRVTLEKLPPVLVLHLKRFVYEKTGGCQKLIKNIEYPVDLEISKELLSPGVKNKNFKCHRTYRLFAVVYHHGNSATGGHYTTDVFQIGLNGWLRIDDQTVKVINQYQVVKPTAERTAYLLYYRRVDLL
In short: as §1

USP15 = molecular target: T6, USP15 (UniProt Q9Y4E8)
T6 sequence (whole entry): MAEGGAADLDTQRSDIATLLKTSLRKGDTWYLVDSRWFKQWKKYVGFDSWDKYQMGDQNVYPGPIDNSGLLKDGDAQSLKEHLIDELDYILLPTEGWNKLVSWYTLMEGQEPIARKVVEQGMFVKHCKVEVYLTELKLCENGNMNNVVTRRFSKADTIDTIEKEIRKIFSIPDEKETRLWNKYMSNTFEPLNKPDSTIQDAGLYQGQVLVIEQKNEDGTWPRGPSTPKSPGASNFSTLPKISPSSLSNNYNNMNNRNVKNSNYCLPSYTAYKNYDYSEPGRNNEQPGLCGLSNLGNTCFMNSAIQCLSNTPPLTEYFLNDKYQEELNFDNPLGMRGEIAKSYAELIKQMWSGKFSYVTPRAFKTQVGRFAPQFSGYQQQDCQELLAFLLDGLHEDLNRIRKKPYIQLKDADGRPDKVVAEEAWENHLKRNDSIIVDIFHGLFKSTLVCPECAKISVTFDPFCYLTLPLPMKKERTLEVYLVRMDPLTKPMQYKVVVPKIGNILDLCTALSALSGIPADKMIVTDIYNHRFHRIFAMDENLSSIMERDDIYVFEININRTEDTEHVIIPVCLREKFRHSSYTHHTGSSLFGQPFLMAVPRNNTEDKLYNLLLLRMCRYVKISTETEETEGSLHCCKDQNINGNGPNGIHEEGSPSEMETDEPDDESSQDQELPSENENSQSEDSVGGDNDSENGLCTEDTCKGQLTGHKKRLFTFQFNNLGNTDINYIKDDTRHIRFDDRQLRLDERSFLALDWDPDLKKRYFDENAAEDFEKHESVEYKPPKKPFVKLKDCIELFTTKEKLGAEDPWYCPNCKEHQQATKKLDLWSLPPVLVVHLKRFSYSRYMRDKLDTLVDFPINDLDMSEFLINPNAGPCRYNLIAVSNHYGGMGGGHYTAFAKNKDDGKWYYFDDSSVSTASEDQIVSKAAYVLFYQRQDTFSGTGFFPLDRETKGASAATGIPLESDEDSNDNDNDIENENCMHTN
In short: as §1

USP16 = USP16 (UniProt Q9Y5T5)
USP16, sequence (Q9Y5T5 whole entry, looked up): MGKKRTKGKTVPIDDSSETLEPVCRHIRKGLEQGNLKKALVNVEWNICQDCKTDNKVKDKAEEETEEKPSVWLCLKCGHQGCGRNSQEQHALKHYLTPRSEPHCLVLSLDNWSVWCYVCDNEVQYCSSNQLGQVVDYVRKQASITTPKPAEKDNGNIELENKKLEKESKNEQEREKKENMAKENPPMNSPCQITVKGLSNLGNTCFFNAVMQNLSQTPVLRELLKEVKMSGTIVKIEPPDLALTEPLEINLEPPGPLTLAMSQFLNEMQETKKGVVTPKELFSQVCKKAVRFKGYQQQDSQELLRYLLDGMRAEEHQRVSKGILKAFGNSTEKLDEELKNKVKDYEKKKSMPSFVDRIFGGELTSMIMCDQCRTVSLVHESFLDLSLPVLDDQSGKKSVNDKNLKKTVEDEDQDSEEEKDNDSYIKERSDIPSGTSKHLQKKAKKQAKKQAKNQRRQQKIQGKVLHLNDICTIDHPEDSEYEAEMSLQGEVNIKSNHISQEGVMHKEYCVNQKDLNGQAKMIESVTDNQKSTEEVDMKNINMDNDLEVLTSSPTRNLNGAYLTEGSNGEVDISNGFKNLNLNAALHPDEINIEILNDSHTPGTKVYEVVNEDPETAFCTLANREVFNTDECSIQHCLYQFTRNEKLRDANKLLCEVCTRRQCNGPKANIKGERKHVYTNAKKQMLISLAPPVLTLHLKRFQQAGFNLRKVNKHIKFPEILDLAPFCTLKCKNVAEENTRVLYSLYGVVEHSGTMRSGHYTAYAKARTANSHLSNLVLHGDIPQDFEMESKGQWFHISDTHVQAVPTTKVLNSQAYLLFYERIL
In short: as §1

Measured: log2 ratio of Biotin-Ahx-Ub-VS probe labelling

Cc1ccc(C)c(NC(=O)CCl)c1
active: UCHL1 -1.17
inactive: OTUD6B -0.56 | OTUD7B -0.844 | PRPF8 -0.000105 | PSMD7 -0.209 | UCHL3 -0.416 | UCHL5 -0.568 | USP10 -0.39 | USP15 -0.203 | USP16 -0.0434
